CHT PAM – human CHT allosteric activation. Q9GZV3. CHT-expressing cells, membrane potential dye, choline EC20; active compounds read high; LV-AA mutant CHT in HEK293 cells. B-score at 10 µM. 0.49% of 310,000 active. AID 488977;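 active = initial fluorescence not abnormally high and integrated response B-score, plate-corrected, over 3 SD above library mean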
Target sequence (Q9GZV3 whole entry, looked up): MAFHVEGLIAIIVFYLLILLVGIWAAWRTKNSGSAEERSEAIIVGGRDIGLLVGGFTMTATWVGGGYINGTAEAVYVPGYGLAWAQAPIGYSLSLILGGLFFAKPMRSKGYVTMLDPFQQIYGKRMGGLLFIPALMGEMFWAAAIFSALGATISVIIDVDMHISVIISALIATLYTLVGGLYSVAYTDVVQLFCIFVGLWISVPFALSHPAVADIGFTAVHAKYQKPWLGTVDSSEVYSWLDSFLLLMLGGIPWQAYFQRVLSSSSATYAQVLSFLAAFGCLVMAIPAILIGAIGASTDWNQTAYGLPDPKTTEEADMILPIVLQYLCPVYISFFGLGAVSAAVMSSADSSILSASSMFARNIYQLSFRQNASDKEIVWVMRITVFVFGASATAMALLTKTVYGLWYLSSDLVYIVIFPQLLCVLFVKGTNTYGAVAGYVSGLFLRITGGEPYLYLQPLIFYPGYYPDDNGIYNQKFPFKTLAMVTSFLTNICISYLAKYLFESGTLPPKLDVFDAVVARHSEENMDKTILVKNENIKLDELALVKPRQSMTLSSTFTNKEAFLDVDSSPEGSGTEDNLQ
HDAC3 inh – inhibitors of human histone deacetylase 3; O15379; inhibition, % at 8.3 µM; AID 2718; 0.15% of 320,000 active; recombinant HDAC3, fluorogenic peptide/trypsin coupled, fluorescence; in the data active = inhibition above about 26%, passing the limit was not always enough; inconclusive = no clear call, values can overlap the other calls
PHOSPHO1 block – PHOSPHO1 (human) inhibition; Q8TCT1; recombinant PHOSPHO1, absorbance phosphatase assay; inhibition, % at 13.3 µM; 1.1% of 290,000 active; AID 1565; in the data active = inhibition above about 60%
TMEM16A act – mouse TMEM16A channel activation, primary screen; 0.3% of 340,000 active; B-score at 10 µM; AID 623877; Q8BHY3; HEK293 TMEM16A/YFP-H148Q/I152L, iodide quench fluorescence; active compounds read low;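 active = fluorescence-ratio B-score plate-corrected deviation score at least 3 library SD below zero, with starting fluorescence score within 5 deviations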;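 also: channel opened by trigger with iodide after compound preincubation; score built on the fluorescence ratio of max minus min over baseline; more negative score means more quench and so TMEM16A activation or potentiation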
CHT block – inhibits the human high affinity choline transporter; Q9GZV3; CHT-expressing cells, membrane potential dye, choline response; active compounds read low; B-score at 10 µM; 0.86% of 310,000 active; AID 488975;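 active = B-score over 3 SD under the library average, and starting fluorescence ratio not unusually high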;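 also: choline stimulus applied at its EC90 after an EC20 pre-addition; B-score computed on integrated fluorescence ratio after choline addition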
TMEM16A inh – inhibitors of mouse TMEM16A calcium-activated chloride channel | Q8BHY3 | HEK293 TMEM16A/YFP iodide influx fluorescence, ionomycin | normalized B-score (activity score, 25-100; higher = stronger inhibition) at 10 µM | 1.2% of 310,000 active | AID 588511;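 active = ratio plate-corrected score three or more library SD toward inhibition, starting fluorescence score within five deviations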;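 also: score derived from kinetic fluorescence span divided by baseline fluorescence per well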
CHT act confirm – human CHT activation, confirmatory screen; shares compounds with CHT PAM; CHT-expressing cells, membrane potential dye fluorescence (FDSS); % of choline EC20–EC90 response window; HEK293 expressing CHT LV-AA mutant; choline added at its EC20; activation, % at 10 µM; 91% of 2,500 active; AID 504833;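 active = primary screen active, with duplicate mean activation above negative control mean plus 3 SD, cut at about 11% in these data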
HEK293 MP dye – counter-screen for CHT activators: effect in parental HEK293 cells; shares compounds with CHT PAM; 62% of 2,500 active; ratio readout change at 10 µM, hits read low; membrane potential dye fluorescence (FDSS); measured after EC20 choline addition;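 active = duplicate-averaged ratio beyond 3 SD from buffer wells, up or down, though filed actives are nearly all decreases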
Numbers stand for hits; 0 = inactive; ? = inconclusive; - = no result shown; ! = not confirmed by another sample. Only some compounds are listed: those with a hit (about 3.2% of all), similar ones and a draw of the others.

SMILES | CHT PAM | HDAC3 inh | PHOSPHO1 block | TMEM16A act | CHT block | TMEM16A inh | CHT act confirm | HEK293 MP dye
N#Cc1nc(COc2ccc(F)cc2)oc1N1CCN(Cc2ccccc2)CC1 | 7.74 | 0 | 0 | 0 | 0 | 0 | 31.4 | 0
Cc1ccccc1-n1c(SCC(=O)N2CCC(C(=O)O)CC2)nnc1-c1ccncc1 | 0 | 0 | 0 | 0 | 0 | 0 | - | -
Cc1nc2ccccc2c2oc(C(=O)N3CCC(N4CCCCC4)CC3)cc12 | 7.03 | ? | 0 | 0 | 0 | 0 | 48.9 | -41.3
COc1ccc(S(=O)(=O)N2CCN(Cc3ccc4c(c3)OCO4)CC2)c2ccccc12 | 0 | 0 | 0 | 0 | 0 | 0 | - | -
CN(C)c1ccc(-c2n(C)c3ccccc3[n+]2C)cc1 | 8.29 | 0 | 0 | 0 | 0 | 0 | 63.7 | -50.6
Cc1nc2c3cc(Cl)ccc3n(CCN3CCOCC3)c2s1 | 0 | 0 | 0 | 0 | 0 | 0 | 14.5 | 0
Cc1cc(C)n2ncc(C(=O)NCc3cccnc3)c2n1 | 0 | 0 | 0 | 0 | 0 | 0 | 41.5 | -37.8
COc1ccc(-c2nc3ccccc3n2Cc2ccc(C)cc2)cc1 | 0 | 0 | 0 | 0 | 0 | 0 | - | -
Cc1nnn(C23CC4CC(CC(C4)C2)C3)n1 | 0 | 0 | 0 | 0 | 0 | 0 | - | -
COc1cc(OC)c(OC)cc1/C=N/NC(=O)c1ccc(=O)n(C)c1 | 0 | 0 | 0 | 0 | 0 | 0 | 43 | -29
COc1ccc(CN2CCC(N(CCc3ccccc3)Cc3ccccc3)CC2)c(OC)c1 | 0 | 0 | 0 | 0 | 0 | 0 | 22.2 | 0
Cc1c(C)n(-c2ccccc2)c2ncnc(NCCN(C)C)c12 | 0 | 0 | 0 | - | 0 | 0 | 46 | -42
CN(C)c1ccc(CNC(=O)c2ccc(CNc3c(N4CCCCC4)c(=O)c3=O)cc2)cc1 | 0 | 0 | 0 | 0 | 0 | 0 | - | -
CCCCn1c(=O)[nH]c(=O)c2c1nc(-c1ccc(OCCC)c(OCC)c1)n2C | 0 | 0 | 0 | 0 | 0 | 0 | - | -
Cc1ccc(CNc2ncc(-c3ccc4c(c3)OCO4)n2C)cc1 | 6.59 | 0 | 0 | 0 | 0 | 0 | 24.6 | -31
COCCNC(=O)C(c1cccs1)N(CCc1ccccc1)C(=O)Cn1nnc2ccccc21 (centres undefined) | 0 | 0 | 0 | 0 | 0 | 0 | - | -
CCOc1cc(N2CCOCC2)c(OCC)cc1NC(=O)Cn1nc(C)c([N+](=O)[O-])c1C | 0 | 0 | - | 0 | 0 | 0 | - | -
Cc1ccn2cc(C34CC5CC(CC(C5)C3)C4)nc2c1 | 8.94 | 0 | 0 | 0 | 0 | 0 | 17.5 | 0
COc1ccc(CCn2c(SCCN3CCCCC3)nc3ccccc3c2=O)cc1OC | 7.37 | 0 | 0 | 0 | 0 | 0 | 56.3 | -60
Cc1ccc2c(c1)S/C(=C/c1ccc[n+](C)c1)N2CCO | 7 | 0 | 0 | 0 | 0 | 0 | 34 | -49
CCn1c(SCC(=O)NCCc2ccccc2)nnc1-c1cccs1 | 0 | 0 | 0 | 0 | 0 | 0 | - | -
CCC(=O)N1CCN(c2ccc(Cl)cc2NC(=O)c2ccc3c(c2)OCCO3)CC1 | 0 | 0 | 0 | 0 | 0 | 0 | - | -
CC1CCN(CCCn2c(SCC(=O)Nc3ccccc3Cl)nc3ccccc3c2=O)CC1 | 6.4 | 0 | 0 | 0 | 0 | 0 | 52 | -34
CCN1CCc2nc(NC(=O)C(c3ccccc3)c3ccccc3)sc2C1 | 0 | 0 | 0 | 0 | 0 | 0 | 17 | 0
COc1cc(/C=N/Nc2cc(C)nc(NS(=O)(=O)c3ccccc3)n2)ccc1O | 0 | 0 | 0 | 0 | 0 | 0 | - | -
SMILES | CHT PAM | HDAC3 inh | PHOSPHO1 block | TMEM16A act | CHT block | TMEM16A inh | CHT act confirm | HEK293 MP dye
CC(C)c1ccc(O)c(NC(=O)c2ncn[nH]2)c1 | 0 | 0 | 0 | 0 | 0 | 0 | - | -
COc1ccccc1N(C(=O)c1ccco1)C(C(=O)NC1CCCC1)c1cccs1 (centres undefined) | 11.1 | 0 | 0 | 0 | 0 | 0 | 22.7 | 0
C/C=C/Cn1c(N2CCCCCC2)nc2c1c(=O)[nH]c(=O)n2C | 0 | 0 | 0 | 0 | 0 | 0 | - | -
Cc1nc2ccc(NC(=O)c3ccc(=O)[nH]c3)cc2s1 | 0 | 0 | 0 | 0 | 0 | 0 | 33.3 | -39.3
O=C(NC1CCCCC1)C(c1ccco1)N(Cc1cccnc1)C(=O)C1COc2ccccc2O1 (centres undefined) | 0 | 0 | 0 | 0 | 0 | 0 | 13.0 | 0
CC(C)N(C(=O)[C@H]1CC(CC(=O)NCc2ccco2)C(=O)N2CCc3c([nH]c4ccccc34)[C@]12C)C(C)C (some centres undefined) | - | 0 | - | - | - | - | - | -
CCOC(=O)c1c[nH]c2c(Cl)c(Cl)ccc2c1=O | 0 | 0 | 0 | 0 | 0 | 0 | 39 | -37
CC(=O)Nc1ccc(NC(=O)CSc2nnc(C)c(=O)n2N)cc1 | 0 | 0 | 0 | 0 | 0 | 0 | - | -
CC(C)(C)OC(=O)N1Cc2ccccc2C[C@H]1C(=O)NC1CCCC1 | 0 | 0 | 0 | 0 | 0 | 0 | 0 | 0
CCN(CC)Cc1cc(Nc2ccnc3cc(Cl)ccc23)ccc1O | 7.5! | 0 | 0 | 0 | 0 | 0 | 48.2 | -51.9
Cc1ccc(C)c(NC(=O)c2cc(-c3cc(C)ccc3O)n[nH]2)c1 | 0 | 0 | 0 | 0 | 0 | 0 | - | -
Cc1ccc(CNc2ccc3nnc(-c4ccccc4)n3n2)cc1 | 0 | 0 | 0 | 0 | 0 | 0 | - | -
Cc1cccc(NC(=O)CN2CCN(C(=O)CNC(=O)Cc3cccc4ccccc34)CC2)c1C | - | 0 | - | 0 | - | - | - | -
Cc1[nH]n(-c2ccccc2)c(=O)c1/C=N/c1nn[nH]n1 | 0 | 0 | 0 | 0 | 0 | 0 | - | -
COc1cc(-c2nnc(SCC(=O)N(Cc3ccccc3)C(C)(C)C)o2)cc(OC)c1OC | 7.93 | 0 | 0 | 0 | 0 | 0 | 0 | 0
COc1ccc(N2CCN(C(=O)COC(=O)c3ccccc3OCc3ccc(F)cc3)CC2)cc1 | 6.83 | 0 | - | 0 | 0 | 0 | 20.5 | 0
O=C(CNC1=NCCC1)c1ccc2c(c1)OCCO2 | 0 | - | 0 | 0 | 0 | 0 | 36.3 | -28.3
CCOC(=O)CSC1=C(C#N)C(c2ccc(C)s2)CC(=O)N1 (centres undefined) | 0 | 0 | 0 | 0 | 0 | 0 | - | -
NC(=O)c1ccsc1NC(=O)COC(=O)C1=NNC(=O)CC1 | - | 0 | - | 0 | - | - | - | -
CCOC(=O)Nc1sc(C)nc1-c1ccccc1 | 0 | 0 | 0 | 0 | 0 | 0 | - | -
COc1cccc(OCC(O)CN2CCN(CCN3C(=O)c4cccc5cccc(c45)C3=O)CC2)c1 (centres undefined) | 0 | 0 | 0 | 0 | 0 | 0 | - | -
O=C1c2ccccc2C(=O)N1CC(O)COc1ccc(Br)cc1 (centres undefined) | 0 | 0 | 0 | 0 | 0 | 0 | - | -
O=C(Nc1ccc(Cl)cc1Cl)Nn1cnnc1 | 0 | 0 | 0 | 0 | 0 | 0 | - | -
Cc1ncc([N+](=O)[O-])n1CCOC(=O)NC(NCc1cccnc1)C(Cl)(Cl)Cl (centres undefined) | 0 | 0 | 0 | 0 | 0 | 0 | - | -
O=C(CSCc1nc2ccccc2[nH]1)N1CCN(c2cccc(Cl)c2)CC1 | 0 | 0 | 0 | 0 | 0 | 0 | - | -

Assay outcomes deposited in PubChem BioAssay by several laboratories.
